We go through 18 molecules from PubChem BioAssay (EPA / NIEHS).

Molecules are shown by their SMILES. Active and inactive are the calls of the source. The calls were made as follows: active = hit-call score of the fitted dose curve at least 0.9, where 1 is the maximum; inactive = score below 0.9.

A short description of the assay: CCTE_Shafer_MEA_acute_burst_duration_mean: CCTE's Neural Acute Assay for Mean Burst Duration, Shafer Lab (AID 2284014).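 Also: hits are decreases in mean burst duration relative to DMSO controls.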 In outline: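 Rat cortical cultures, DIV 13/15; 40 min baseline, then 40 min with compound (0.03-40 uM), 37 C. Spikes: 300-5000 Hz band-pass, 8x rms threshold. Read-out: % change in mean single-electrode burst duration, DMSO-referenced, loss direction.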
`Nc1nc(=S)c2[nH]cnc2[nH]1`: the molecule was called inactive. On to `CCc1cc(C2=C(C(=O)O)N(c3ccccc3C(F)(F)F)S(=O)(=O)c3ccccc32)cc2c1OCO2`, for which the outcome was inactive. The same measure, in the same setting: the same measure for `Cc1ccc(-c2cc(C(F)(F)F)nn2-c2ccc(S(N)(=O)=O)cc2)cc1`: “inactive”. The same measure, in the same setting: with `OCC(CO)n1cnc(-c2ccc(F)cc2)c1-c1ccnc(Oc2ccccc2)n1` the entry was “inactive”. For `CN(C)C(=O)NC1(c2ccccc2)CCN(CCC[C@]2(c3ccc(Cl)c(Cl)c3)CCCN(C(=O)c3ccccc3)C2)CC1`, the AC50 is 1070 nM (active). In the case of `CN(C)C(=O)NC1(c2ccccc2)CCN(CC[C@@]2(c3ccc(F)c(F)c3)CN(C(=O)c3ccccc3)CCO2)CC1`, the molecule was classed as inactive. The same measure, in the same setting: with `CCN(CC)CCOc1ccc(C(=C(Cl)c2ccccc2)c2ccccc2)cc1` the entry was “inactive”.

As to `Cc1c(C)c2c(c(C)c1O)CCC(C)(COc1ccc(CC3SC(=O)NC3=O)cc1)O2` (stereo not drawn), the molecule was classed as inactive.

As to `CN(C)CCCN1c2ccccc2Sc2ccc(Cl)cc21`, the outcome was inactive. Still for that read-out and setting: with `CCCCC(CC)COP(=O)(OCC(CC)CCCC)OCC(CC)CCCC` (stereo not drawn) the entry was “inactive”; with `Cc1cc(SC2=C(O)C[C@@](CCc3ccc(N)cc3)(C(C)C)OC2=O)c(C(C)(C)C)cc1CO`, “inactive”; with `CSc1ccc(Oc2ccc(S(N)(=O)=O)cc2CN(C)C)cc1C`, “inactive”. The same measure, in the same setting: the same measure for `CCCC(=O)O`: “inactive”; for `CC1=C(C)S(=O)(=O)CCS1(=O)=O`: “inactive”. Still for that read-out and setting: the same measure for `O=C1OC(c2ccc(O)cc2)(c2ccc(O)cc2)c2ccccc21`: “inactive”; for `NC(=Nc1ccccc1)Nc1ccccc1`: “inactive”; for `Oc1ccc(O)cc1`: “inactive”. For the molecule `O=C(O)CN(CC(=O)O)CC(=O)O`, the outcome was inactive.
